In the library only some 15% were active in any assay of this set; here they are far more common.
VP16 counter = counter-screen for ROR gamma inhibitors: Gal4-VP16 reporter; Drosophila S2 Gal4-VP16 UAS-luciferase, luminescence, 20 h; Potency, µM (series often up to 53.6 µM), actives largely listed as inhibitors; 3.5% of 310,000 active;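 note: Gal4-VP16 expression switched on by copper sulfate through the metallothionein promoter; nearly all actives have a fitted effect of over 50% in size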
TDP1 cell noCPT = qHTS for Inhibitors of human tyrosyl-DNA phosphodiesterase 1 (TDP1): qHTS in cells in absence of CPT; DT40 Tdp1-/- hTDP1 cells, no CPT, ATP luminescence, 48 h; Potency, µM (series often up to 46.2 µM), usual class: inhibitors; 15% of 420,000 active; note: nearly all actives have a fitted effect of over 55% in size
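No-CPT arm: Tdp1-/-;hTDP1 DT40 cells (400/well) plus compounds, incubated ≥48 hr at 37 °C. Readout CellTiter-Glo luminescence.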
ELG1 DNA repair = blocks ELG1-dependent DNA repair in HEK293T cells; HEK293T ELG1-luciferase reporter, luminescence, 16 h; DNA damage induced by 5-fluorouridine; Potency, µM (titrated, usually from 46.1 µM), usual class: inhibitors; 2.3% of 330,000 active; AID 504467; note: nearly all actives have a fitted effect of over 55% in size
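5-Fluorouridine DNA damage + compound/DMSO, 2,000 cells/well, 16 h, 37 °C/5% CO2. ONE-Glo, 30 min RT, luminescence. Readout = decrease in reporter signal.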
12-LOX inh = blocks human arachidonate 12S-lipoxygenase; P18054; purified 12hLO, xylenol orange hydroperoxide absorbance; Potency, µM (titrated, usually from 108 µM), hits mostly inhibitors; 1.1% of 580,000 active; AID 1671190
Target sequence (P18054 whole entry, looked up): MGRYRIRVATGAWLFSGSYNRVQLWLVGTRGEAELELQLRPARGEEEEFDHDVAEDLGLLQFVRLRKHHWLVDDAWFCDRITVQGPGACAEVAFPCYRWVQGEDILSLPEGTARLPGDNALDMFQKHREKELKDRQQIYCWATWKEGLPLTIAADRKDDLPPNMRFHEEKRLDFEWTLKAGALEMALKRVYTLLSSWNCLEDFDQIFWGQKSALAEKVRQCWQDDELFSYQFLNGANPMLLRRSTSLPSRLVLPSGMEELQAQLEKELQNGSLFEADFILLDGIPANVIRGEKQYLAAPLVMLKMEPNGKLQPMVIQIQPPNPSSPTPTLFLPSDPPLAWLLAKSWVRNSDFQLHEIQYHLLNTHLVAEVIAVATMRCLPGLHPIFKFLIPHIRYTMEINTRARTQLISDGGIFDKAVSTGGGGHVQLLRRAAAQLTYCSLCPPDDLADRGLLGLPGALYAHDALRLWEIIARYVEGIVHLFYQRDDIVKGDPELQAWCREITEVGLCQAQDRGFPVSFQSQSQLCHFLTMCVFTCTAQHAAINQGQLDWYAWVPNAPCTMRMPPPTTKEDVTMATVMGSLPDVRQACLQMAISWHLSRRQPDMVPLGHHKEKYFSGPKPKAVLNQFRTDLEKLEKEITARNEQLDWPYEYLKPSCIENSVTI
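Purified human 12hLO (150 nM final) in 25 mM Hepes, 0.01% Triton X-100, pH 7.0 was preincubated 15 min at room temperature with compound. Then 40 uM arachidonic acid was added, 30 min. Hydroperoxide was read by Fe-XO absorbance ratio 573/405 nm.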
TDP1 cell CPT = growth inhibition of DT40 Tdp1-/-;hTDP1 cells with camptothecin (screen for TDP1 inhibitors); chicken DT40 Tdp1-/-;hTDP1 cells + 20 nM CPT, ATP luminescence, 48 h; Potency, µM (titrated, usually from 46.2 µM), most hits filed as inhibitors; 12% of 420,000 active; AID 686979; note: nearly all actives have a fitted effect of over 55% in size
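Chicken DT40 Tdp1-/- cells stably complemented with human TDP1 were seeded at 400 cells/well in medium containing 20 nM camptothecin, exposed to pin-transferred compounds, and grown at 37 °C for at least 48 hr. Viability was read as ATP luminescence.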
RORgamma inh = ROR gamma (mouse) transcription inhibition; 5.4% of 310,000 active; P51450; Drosophila S2 Gal4-RORgamma UAS-luciferase reporter, 20 h; Potency, µM (highest dose often 53.6 µM), hits mostly inhibitors; note: nearly all actives have a fitted effect of over 60% in size
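Schneider cells (Drosophila), stable Gal4 DBD–ROR gamma + UAS-luc; 1 hr cmpd preincubation; Cu2+ induction 700 uM final; 20 hr ambient; luminescence.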
A number is an active result; 0 = inactive; ? = inconclusive; - = not tested or not shown; [ ] = dose if it differs, or a comment. Calls come from the whole dose curve; as a rule, active = well fitted curve in the direction sought with a large enough effect; inconclusive = small, poorly fitted or top-dose-only effect, or another doubt; inactive = no such curve, though single readings can be large; an effect the other way counts as inactive or inconclusive.

SMILES	VP16 counter	TDP1 cell noCPT	ELG1 DNA repair	12-LOX inh	TDP1 cell CPT	RORgamma inh
COc1cccc(N2CCN(CC(=O)c3c[nH]c4ccc(OC)cc34)CC2C)c1 (configuration not stated)	0	21µM	?	?	21µM	0
NC(=O)C1CCN(C(=O)CCNc2ncnc3nc[nH]c23)CC1	-	-	-	0	-	-
O=C(O)c1ccc(N/N=C/c2ccc3c(c2)OCO3)cc1	0	?	?	?	?	0
CCC1=NN(C(=O)CSCc2ccccc2Cl)C(O)(C(F)(F)F)C1 (configuration not stated)	-	-	-	0	-	-
COC(=O)c1cc2ccccc2c([N+](=O)[O-])c1O	-	0	-	0	0	-
O=C(NC1CCCCC1)c1cc2cc(Cl)ccc2[nH]1	-	-	-	0	-	-
CC(C)NC(=O)CC1=C2CCCCC2N(C)C1=O (configuration not stated)	-	-	-	0	-	-
NS(=O)(=O)c1cccc(NC(=O)COC(=O)Cn2cnc3ccccc32)c1	0	0	0	0	0	0
CCc1ccc(OCC(=O)NC(NC(=S)Nc2ccccc2)C(Cl)(Cl)Cl)cc1 (configuration not stated)	13µM	?	0	0	?	?
Cc1sc(NC(=O)c2ccc(C(C)C)cc2)c(C#N)c1C	-	-	-	0	-	-
CCCN(CCC)C(=O)Cn1c(=O)n(-c2ccc(OC)cc2)c(=O)c2ccc(C(=O)NCc3ccc(C)cc3)cc21	-	16.4µM	-	0	?	-
Cc1cccc(C)c1NC(=O)CCCSc1nnc(-c2ccc(F)cc2)n1-c1ccccc1	0	?	16.4µM	0	?	?
Cc1ccc(Cl)cc1NC(=O)C1CCCCC1	-	-	-	0	-	-
CNCCCCOc1ccccc1Cc1ccccc1	0	8.41µM	-	0	7.5µM	?
COC(=O)Cc1c(C)c2ccc(OCc3cccc(Cl)c3)c(C)c2oc1=O	-	-	-	0	-	-
Cc1ccc2nc(-c3cccc(Br)c3)c(Cc3cccc(F)c3)n2c1	-	-	-	0	-	-
Cc1ccc(N(C(C)C(=O)NCc2ccc(Cl)cc2Cl)S(C)(=O)=O)cc1C (configuration not stated)	-	-	-	0	-	-
COc1ccc2nc(NS(=O)(=O)c3ccc(C)cc3)c(Nc3cc(Cl)ccc3OC)nc2c1	-	23µM	-	?	?	-
Cc1ccc(SCCN2CCC(NC(=O)OCc3ccccc3)CCC2=O)cc1 (configuration not stated)	0	18µM	?	0	?	0
O=C(COC(=O)Cc1n[nH]c(=O)c2ccccc12)NC(=O)NC1CCCCC1	-	-	-	0	-	-
O=C(COC(=O)c1ccc(O)cc1)Nc1ccccc1-c1ccccc1	0	21µM	?	0	?	0[10 µM]
C=CCn1c(CCSCc2ccccc2)n[nH]c1=S	?	?	0	?	0	4µM
COc1ccccc1C(=O)N1CCC(CCOc2ccc(C)cc2)C1 (configuration not stated)	-	-	-	0	-	-
Cc1cccc(N(C(=O)c2snc(C(N)=O)c2N)C(C(=O)NC2CCCC2)c2ccc(C)o2)c1 (configuration not stated)	0	15µM	0	0	18µM	0
COc1ccc(-c2cc(N3CCC(NC(=O)c4cccnc4)C3)n[nH]2)cc1 (configuration not stated)	-	-	-	0	-	-
SMILES	VP16 counter	TDP1 cell noCPT	ELG1 DNA repair	12-LOX inh	TDP1 cell CPT	RORgamma inh
COCCOc1ncccc1-c1noc([C@@H]2CCCN2Cc2ccc(OC)cc2O)n1	-	-	-	0	-	-
CCOC(=O)[C@]12CCC=C1N(CCC1=CCCCC1)C(=O)[C@H](CC(=O)N1CCC(c3ccccc3)CC1)C2	-	18µM	-	?	?	-
CN(C)CCCNCC(=O)c1c(-c2ccccc2)n(C)c2ccccc12	0	18.4µM	0	?	29.1µM	0
COc1ccccc1CNC(=O)CCS(=O)(=O)c1ccc2c(c1)CC(C)N2C(=O)C1CC1 (configuration not stated)	0	23µM	0	0	21µM	0
COc1ccc(CNC(=O)CSc2nc(-c3ccc(OC)cc3)cc(C(F)(F)F)n2)cc1	-	0	-	0	0	-
COC[C@@H]1CNC[C@H]1c1nc(C2CC2)no1	-	-	-	0	-	-
COc1ccccc1NC(=O)Cn1ncc2c1-c1ccccc1OC2	0	?	0	0	15µM	0
O=c1c2ccccc2nc(N2CCN(c3cccc(Cl)c3)CC2)n1-c1ccccc1	-	2.9µM	-	0	3.7µM	-
COc1ccc(C2c3ccc(O)cc3Oc3ncn4nc(-c5ccccc5Cl)nc4c32)cc1OC (configuration not stated)	-	-	-	0	-	-
COc1ccc(N2CCN(CCCNC(=O)c3ccc4nc(N5CCCCC5)sc4c3)CC2)cc1	-	?	-	?	16.4µM	-
Cc1ccc(Cl)cc1NC(=O)Nc1cccs1	0	21µM	?	0	0	14µM
CCOc1ccc(Cl)cc1CNCCNCC(C)O (configuration not stated)	0	0	0	0	0	0
CCCCc1c(-c2ccccc2OC)ncn1Cc1ccc(Cl)cc1Cl	-	-	-	32µM	-	-
COc1ccc(NC(=O)Cc2ccc(NC(=O)N3CCCCc4ccccc43)cc2)c(OC)c1	-	?	-	0	?	-
CC(=O)c1ccc(OCC(=O)N(CCC2=CCCCC2)c2c(N)n(Cc3ccccc3)c(=O)[nH]c2=O)cc1	-	?	?	0	23µM	-
O=C(CNc1ccccc1C(=O)NCc1ccco1)NC(=O)NCc1ccccc1	-	-	-	0	-	-
Cc1cccc(-c2cc(NC(=O)c3ccccc3C)n(-c3ccccc3)n2)c1	-	0	-	0	?	-
Cc1cnc(NC(=O)Cc2ccccc2Cl)s1	0	3.3µM	0	0	3.3µM	0
Cc1ncsc1C(=O)NC(C)c1ccc(Cl)s1 (configuration not stated)	-	-	-	0	-	-
CC1CCCN(C(=O)Cc2cn(Cc3cccc(Cl)c3)c3ccccc23)C1 (configuration not stated)	0	15µM	0	0	?	0[10 µM]
CSc1n[nH]c2nc3c(c(=O)n12)C1(CCCC1)Cc1ccccc1-3	0	?	0	0	0	0
Cc1scc(CN2CCN(c3ccccc3F)CC2)c1C	-	?	-	?	0	-
COc1cc(NC(=O)CSc2ccc(-c3ccccn3)nn2)cc(OC)c1	0	?	0	0	?	0
CCOc1ccc(Nc2nc3cc(S(=O)(=O)N(CC)CC)ccc3o2)cc1	0	7.3µM	?	-	5.8µM	0
COc1cc(/C=C2\SC(=S)N(NC(=O)c3cccnc3)C2=O)ccc1O	0	0	?	?	0	0
Cc1ccc(C)c(OCCn2cc(C(=O)c3ccco3)c3ccccc32)c1	-	13µM	-	0	21µM	-
CCN(CC)c1nc2ccccc2nc1C(=O)Nc1cc(OC)c(OC)c(OC)c1	-	13µM	-	0	16.4µM	-

Bioassay records (PubChem BioAssay)
